Screens: PubChem BioAssay, Broad Institute
Sampled rows, rich in hits. Any-hit rate of the full collection: about 6.8%.
Tcruzi prolif: T. cruzi intracellular proliferation inhibitors, primary screen, cell-based, beta-gal Tulahuen parasites, NIH3T3 host, luminescence; T. cruzi beta-gal in NIH3T3, GalScreen luminescence, 90 h; inhibition, % at 8.34 µM; hit rate 5.9% among 77,000; AID 624255, 2012;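 active = mean inhibition above about 93%, with at least 55% of replicates each passing it, limit read from the data, passing the limit was not always enough; inconclusive = only one of those two conditions holds; inactive = neither condition holds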
C diff HTS: C. difficile growth inhibitors, primary screen, HTS. Clostridium difficile clinical isolate growth, OD600, 24 h; stronger effect = lower value. growth activity, negative = inhibition, % at 16 µg/mL (by protocol). hit rate 0.25% among 86,000;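 active = mean growth activity at or below -80% and every replicate also at or below -80%; inconclusive = mean at or below -80% but some replicate above -80%; inactive = mean growth activity above -80%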;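 also: 0% = DMSO wells and -100% = levofloxacin 16 µg/mL wells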
Pf Dd2 growth: P. falciparum Dd2 growth inhibitors, primary screen, SYBR Green fluorescence, single dose replicates; 72 h; stronger effect = lower value; hit rate 2.3% among 94,000; AID 1159554, 2015; activity change, % at 10 µM; in the data active = activity change below about -80%; inconclusive = no clear call, values can overlap the other calls
* hit, by the source's call; ? = inconclusive; nt = no result shown; ! = not confirmed by another sample.

SMILES	Tcruzi prolif	C diff HTS	Pf Dd2 growth
CC(=O)N1[C@H](CO)[C@H](c2ccc(-c3ccc(F)cc3)cc2)[C@H]1CNC(=O)C1CC1	28	-7	-21
C[C@H]1CN([C@@H](C)CO)C(=O)Cc2cc(NC(=O)CCN3CCOCC3)ccc2O[C@@H]1CN(C)C(=O)NC1CCCCC1	-29	-6	49
COc1ccc(NC(=O)N2CC3(C2)CN(C(=O)C2CCC2)[C@H](CO)c2c3c3ccc(OC)cc3n2C)cc1	nt	-2	-88*
Cc1ccc(-c2ccc([C@@H]3[C@@H]4CN(Cc5ccccc5F)C[C@H]3N4)cc2)cc1	nt	-101*	-87*
C[C@@H]1CCCCO[C@@H](CN(C)C(=O)CCC(F)(F)F)[C@H](C)CN([C@H](C)CO)C(=O)c2cc(NS(=O)(=O)c3cn(C)cn3)ccc2O1	12	-3	26
CCC(=O)N1[C@H](CO)[C@H](c2ccc(C3=CCCCC3)cc2)[C@H]1CNC1CCCC1	nt	35	-90*
CC=Cc1ccc2n(c1=O)C[C@@H]1[C@@H](CO)[C@H](C(=O)NCc3ccccn3)[C@H]2N1C (mixture of isomers)	57	7	nt
O=C(Nc1ccc(F)cc1)N[C@@H]1C=C[C@H](CC(=O)N2CCOCC2)O[C@H]1CO	52	nt	1
N#C[C@H]1[C@H](c2ccccc2C2=CCCC2)[C@@H](CO)N1C(=O)NC1CCCC1	nt	-2	-31
COc1ccc(NC(=O)N(C)C[C@@H]2Oc3cc(-c4cccc(C(=O)N(C)C)c4)ccc3S(=O)(=O)N([C@@H](C)CO)C[C@@H]2C)cc1	nt	-1	-3
C[C@H]1CCCCO[C@H](CN(C)S(=O)(=O)c2ccccc2)[C@@H](C)CN([C@@H](C)CO)C(=O)c2cc(NC(=O)CCC(F)(F)F)ccc2O1	44	8	-34
COc1ccc(C#Cc2cnc3c(c2)C(=O)N([C@H](C)CO)C[C@H](C)[C@H](CN(C)S(=O)(=O)c2cccs2)O3)cc1OC	77	nt	-84*!
CC(C)NC(=O)Nc1ccc2c(c1)C(=O)N(C)[C@H]1CC[C@H](CC(=O)Nc3ccccc3)O[C@H]1CO2	1	3	-98*
COc1ccc2c3c([nH]c2c1)[C@H](CO)N(C(=O)Nc1ccccc1F)CC31CN(C(C)=O)C1	nt	1	33
COc1ccc2c3c(n(C)c2c1)[C@@H](CO)N(C(=O)C1CCC1)CC31CCN(C(=O)Nc2cccc(F)c2)CC1	nt	1	-86*
COc1ccc(NC(=O)N(C)C[C@@H]2OCCCC[C@@H](C)Oc3ccc(NC(=O)CCCCCC(=O)Nc4ccccc4N)cc3C(=O)N([C@H](C)CO)C[C@@H]2C)cc1	37	-3	9
CC(C)NC(=O)Nc1ccc2c(c1)CC(=O)N([C@H](C)CO)C[C@H](C)[C@H](CN(C)C(=O)Nc1ccccc1)O2	-4	-6	7
COc1ccccc1NC(=O)N1CCCCN2[C@@H](CO)[C@@H](c3ccc(C#CC4CC4)cc3)[C@@H]2C1	nt	48	-90*
O=C(c1cccc(F)c1)N1CC(=O)N2[C@H](C1)[C@@H](c1ccc(-c3cccnc3)cc1)[C@@H]2CO	nt	-3	-88*
Cc1noc(C)c1S(=O)(=O)N(C)C[C@@H]1Oc2ccc(NC(=O)Nc3ccc(F)cc3)cc2CC(=O)N([C@H](C)CO)C[C@@H]1C	22	-4	-2
C[C@H]1CN([C@@H](C)CO)S(=O)(=O)c2ccc(-c3ccc(F)cc3)cc2O[C@@H]1CN(C)Cc1cccc(F)c1	71	45	-24
C/C=C/c1ccc2c(c1)O[C@@H](CN(C)Cc1ccc(F)cc1)[C@@H](C)CN([C@@H](C)CO)S2(=O)=O	91	-3	-44
COc1ccc(S(=O)(=O)Nc2ccc3c(c2)C(=O)N([C@H](C)CO)C[C@@H](C)[C@H](CN(C)Cc2ccc(Cl)c(Cl)c2)OCCCC[C@@H](C)O3)cc1	23	nt	-91*
COc1ccccc1C#Cc1ccc2c(c1)O[C@@H](CN(C)Cc1cccnc1)[C@H](C)CN([C@@H](C)CO)S2(=O)=O	nt	5	-83*
C[C@H](CO)N1C[C@H](C)[C@H](CN(C)S(=O)(=O)c2cccs2)Oc2c(NC(=O)Nc3ccc(F)cc3)cccc2C1=O	4	15	-29
SMILES	Tcruzi prolif	C diff HTS	Pf Dd2 growth
COc1cccc(CN2[C@H](CO)[C@@H](c3ccccc3)C23CN(Cc2ccccc2OC)C3)c1	nt	20	-90*
Fc1cccc(CN2C[C@@H]3N[C@H](C2)[C@@H]3c2ccc(-c3cccc(F)c3)cc2)c1	nt	-94*	-62
COc1ccc2c3c([nH]c2c1)[C@H](CO)N(C(=O)NC(C)C)CC31CN(C(=O)c2ccccn2)C1	nt	nt	-17
O=C(C1CCOCC1)N1CC(=O)N2[C@H](CO)[C@H](c3ccc(C#CC4CCCC4)cc3)[C@H]2C1	nt	-8	-11
COc1ccc2c3c(n(C)c2c1)[C@@H](CO)N(CC1CCCCC1)CC31CCN(Cc2nccs2)CC1	nt	6	-90*
C[C@@H]1CN([C@@H](C)CO)C(=O)c2cccc(NS(=O)(=O)c3cccs3)c2O[C@@H]1CN(C)Cc1ccncc1	-49	-7	6
O=C(NCc1ccc(F)cc1)[C@H]1[C@H](CO)[C@H]2Cn3c(cccc3=O)[C@@H]1N2C(=O)C1CC1	nt	4	-10
C[C@H]1CN([C@@H](C)CO)C(=O)c2cccc(NC(=O)Nc3ccc4c(c3)OCO4)c2O[C@H]1CN(C)S(=O)(=O)c1cn(C)cn1	-164	5	21
O=C(c1cccc(F)c1)N1CC[C@@H]2[C@@H](CO)Nc3ccc(-c4ccccc4F)cc3[C@@H]21	40	7	7
C[C@H](CO)N1C[C@H](C)[C@H](CN(C)Cc2ccccn2)Oc2ncc(C3=CCCC3)cc2C1=O	-174	-2	14
C[C@@H]1CN([C@H](C)CO)S(=O)(=O)c2ccc(C#C[C@@H](C)O)cc2O[C@H]1CN(C)Cc1cccnc1	88	0	-5
C[C@H]1CN([C@@H](C)CO)S(=O)(=O)c2ccc(-c3ccncc3)cc2O[C@H]1CN(C)Cc1ccc(Oc2ccccc2)cc1	124	31	-73
C[C@H](CO)N1C[C@H](C)[C@@H](CN(C)C(=O)c2cnccn2)Oc2cc(Br)ccc2S1(=O)=O	-3	-3	18
CC(C)C#Cc1ccc([C@@H]2[C@@H](CO)N3C(=O)CN(C(=O)C4CCCCC4)C[C@@H]23)cc1	nt	50	-85*
O=C(C[C@@H]1C[C@@H]2c3cc(NS(=O)(=O)c4ccc(F)cc4)ccc3O[C@@H]2[C@H](CO)O1)NC1CCCCC1	17	nt	0
Cc1ccc(S(=O)(=O)N(C)C[C@H]2Oc3c(NC(=O)CCCCCC(=O)Nc4ccccc4N)cccc3C(=O)N([C@H](C)CO)C[C@@H]2C)cc1	nt	-4	-65
CN(C)C(=O)[C@@H]1[C@@H](CO)[C@@H]2Cn3c(cccc3=O)[C@@H]2N1C(=O)NC1CCCC1	nt	5	40
